GLP-1R inv ag – qHTS of GLP-1 Receptor Inverse Agonists (Inhibition Mode). Glucagon-like peptide 1 receptor (Homo sapiens), P43220. HEK293 GLP-1R CRE-luciferase, luminescence, 24 h; GLP-1R form is constitutively active. Potency, µM (series often up to 38.3 µM), without a hit: at the highest dose activity change, negative = inhibition, hits mostly inhibitors. 1.6% of 410,000 active. AID 624417, 2012; also: % is scaled to controls: 0 for no effect and ±100 for the full control effect; nearly all actives have a fitted effect of over 55% in size
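Stable HEK293 clone (constitutively active GLP-1R + cAMP-response luciferase); 200 cells/uL plated, 12 h pre-culture, compound 24 hr, 37 deg C/5% CO2; detection reagent 12 min RT; luminescence.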
ClpP mod – qHTS Assay for Activators of ClpP. ATP-dependent Clp protease proteolytic subunit (Bacillus subtilis (strain 168)), P80244. purified B. subtilis ClpP, FRET peptide cleavage, 20 min. Potency, µM (series often up to 57.5 µM), inactives show at the top dose activity change, negative = active. 1.9% of 340,000 active; active = well fitted falling curve with a large enough effect; inconclusive = small, poorly fitted or top-dose-only effect; inactive = no such curve, though single readings can be large or run the other way; also: the source files actives as falling curves though it sought activators and does not explain the sign; nearly all actives have a fitted effect of over 65% in size
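Buffer: 100 mM Tris/HCl pH8, 100 mM KCl, 0.05% low protease BSA, 2.5% glycerol, 0.01% Tween-20. ClpP 10 microg/mL final; 20 min RT; delta FRET normalized to ADEP and DMSO controls.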
GLP1R ag – qHTS of GLP-1 Receptor Agonists. Potency, µM (series often up to 45.6 µM), inactives show at the top dose activation, most hits filed as activators. Glucagon-like peptide 1 receptor (Homo sapiens), P43220. 0.007% of 380,000 active. AID 624172, 2012. HEK293 GLP-1R CRE-luciferase, luminescence, 4-6 h; cells express a hypersensitive GLP-1R form; also: % of control where 0% means no effect
GLP1R cytotox – qHTS of GLP-1 Receptor Inverse Agonists: Cytotox Screen; Potency, µM (series often up to 38.3 µM), without a hit: top-dose activity change, negative = inhibition, usual class: inhibitors; 0.13% of 410,000 active; HEK293 cAMP-luciferase reporter cells, luminescence, 24 h; AID 624418, 2012;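 also: loss of luciferase light is scored as toxicity; % is scaled to controls: 0 for no effect and ±100 for the full control effect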
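Step one: seed cells (200 cells/uL, DMEM with 10% Nu serum, 1% pen-strep). Step two: 12-hour incubation at 37 deg C. Step three: pin 23 nL compound, incubate 24 hr. Step four: add luciferase reagent, read luminescence 12 min later.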
Numbers without * were called inactive; i = inactive; ? = inconclusive; · = no result shown; [ ] = remark or other dose. Most compounds without a hit are left out; they make up all but 3.2% or so of the library. Unless noted, calls follow the shape of the dose curve; as a rule, active = well fitted curve in the direction sought with a large enough effect; inconclusive = small, poorly fitted or top-dose-only effect, or another doubt; inactive = no such curve, though single readings can be large; an effect the other way counts as inactive or inconclusive. Potency is read from the fitted curve at half-maximal effect.

SMILES | GLP-1R inv ag | ClpP mod | GLP1R ag | GLP1R cytotox
CC1CCN(C(=S)c2cn(Cc3ccccc3F)c3ccccc23)CC1 | 10µM* | 0% | -1% | -23%
CCCCn1c(=O)c(Cc2ccccc2)c(O)c2ccccc21 | 0% | 14µM* | 0% | 12%
COc1ccc(NC(=O)COc2ccccc2C(=O)Nc2ccccc2)cc1 | · | -1% | · | ·
O=C(NCCC1=CCCCC1)c1ccc2c(c1)N(Cc1ccc(F)cc1)C(=O)c1ccccc1S2(=O)=O | ? | -1% | · | -16%
Cc1cc2cc3c(=O)[nH]c(=O)nc-3n(CC(O)C(O)C(O)CO)c2cc1C (centres undefined) | -16% | 35µM* | -4% | i
CN1CCCCc2c1nc1ccccc1c2N (tested in a mixture with another compound) | 0% | -15% | -5% | -8%
CC(C)Cn1cc(C(=O)NCCCN2CCCC2=O)c2c3ccccc3n(C)c2c1=O | 0% | 16µM* | 1% | 3%
Cc1cc(C)c(S(=O)(=O)NCCc2csc3nc(-c4ccc(Cl)cc4)nn23)c(C)c1 | -22% | -3% | · | 2%
CC(=O)Nc1ccc(N(CC(O)Cn2c3ccccc3c3ccccc32)S(=O)(=O)c2ccc(C)cc2)cc1 (centres undefined) | 7.9µM* | -1% | 3% | ?
Cn1c(=O)c2c(nc(SCCN3CCCCC3)n2C)n(C)c1=O | 9% | -1% | -1% | 0%
CCCN(CCC)c1nc2ccccc2nc1C(C#N)C(=O)OC(C)COC (centres undefined) | 10µM* | -6% | 17% | 4%
O=C(CCNS(=O)(=O)c1ccccc1C(F)(F)F)NCCCSc1ccccc1 | 13µM* | -6% | 10% | 2%
CN(c1ccc(C(=O)Nc2ccc3c(c2)n(C)c(=O)n3C)cc1)S(C)(=O)=O | 13% | 25µM* | 7% | -3%
CC(=O)Nc1cccc(-c2nnc(SCC(=O)c3cc([N+](=O)[O-])ccc3Br)o2)c1 | -14% | 1% | · | -6%
COc1ccc(-c2nc3c(c(=O)[nH]c(=O)n3Cc3ccccc3)n2C)cc1 | 6% | 35µM* | -1% | 26%
COC(=O)c1ccc2nc(NC(=O)C(C)(C)C)sc2c1 | ? | · | -5% | 4%
Cc1cccc(Cn2c(=O)n(-c3cc(C)cc(C)c3)c(=O)c3oc4ccccc4c32)c1 | -6% | -17% | · | -12%
Cc1cccc(-n2ncc3c(N4CCCCCC4)ncnc32)c1 | -14% | -3% | · | 1%
O=c1c2ccccc2nc(/C=C/c2ccccc2)n1CCc1ccccc1 | 0% | 1% | 2% | -15%
NNC(=O)c1sc2cc(C(F)(F)F)cnc2c1-c1cccs1 | 15% | · | 13% | -8%
CCc1sc(Nc2cccc(C)c2)nc1-c1cc2cccc(OC)c2oc1=O | ? | -2% | · | 5%
COc1cccc(NC(=O)c2cc(-c3ccccn3)nc3ccccc23)c1 | ? | 12% | -13% | ?
O=C(Nc1ccccn1)c1onc2c1CCCC2 | 2.5µM* | -3% | -32% | 20%
Cc1cccc(N(CC(O)Cn2c3ccccc3c3ccccc32)S(=O)(=O)c2ccc(F)cc2)c1 (centres undefined) | 13µM* | 32µM* | · | ?
CSc1nc2ccc(NC(=O)c3cccs3)cc2s1 | ? | 2% | 7% | -21%
SMILES | GLP-1R inv ag | ClpP mod | GLP1R ag | GLP1R cytotox
COc1ccc(-c2nc(CS(=O)CC(=O)NCCc3ccccc3)c(C)o2)cc1OC (centres undefined) | 44% | 16µM* | · | 4%
Cc1ccc(CN2CCN(/N=C/c3sccc3C)CC2)c(C)c1 | ? | 28µM* | 1% | -8%
CCCOc1ccc(NC(=O)CC2C(=O)N(C)C(=S)N2Cc2cccs2)cc1 (centres undefined) | 7.9µM* | -3% | -7% | -19%
CC(=O)N1CC(O)CC1C(=O)O (centres undefined) | · | · | 7% | ·
O=C1Nc2ccc([N+](=O)[O-])cc2OC1CCN1CCOCC1 (centres undefined) | -37% | · | -2% | -21%
CCCCCn1c(=O)[nH]c2cc(C(=O)NCc3ccc(OC)cc3)ccc2c1=O | 37% | -11% | 1% | 0%
CCOC(=O)/C(=N\Nc1ccccc1Cl)N(C)C1CCCCC1 | 8.9µM* | 1% | 16% | 7%
O=C(CN1CCCC1)N1CCCC(c2ccc(F)cc2)c2ccc(F)cc21 (centres undefined) | ? | 2% | 10% | 5%[1.53 µM]
Cc1ccc(-c2nn(-c3ccccn3)c(=O)c3ccccc23)cc1C | 10µM* | -2% | 11% | -8%
Cc1ccccc1OCCC(=O)Nc1cccc(S(=O)(=O)Nc2ccccc2Cl)c1 | ? | 14µM* | -1% | -7%
Cc1ccc(C(=O)O/N=C(\N)c2ccccn2)c(Cl)c1 | 1.1µM* | 0% | -8% | ?
CCCCNc1nc2c(c(=O)n(C)c(=O)n2C)n1CC(O)COc1ccccc1C (centres undefined) | -18% | 1% | · | -1%
CCOc1ccc(CNC(=O)c2ccc(-c3nc(CSc4ccc(C)cc4)c(C)o3)cc2)cc1 | 17% | -3% | · | 6%
CCc1nnc(NC(=O)CSc2nc3c([nH]c4ccccc43)c(=O)n2-c2ccc(C)cc2)s1 | 36% | -10% | 0% | 1%
CCn1c(=O)[nH]c2ccccc2c1=O | 13% | -12% | 1% | 17%
COc1ccc(-n2c(=S)[nH]c3cc(C(=O)Nc4ccc(C)c(F)c4)ccc3c2=O)c(OC)c1 | 7.1µM* | · | -2% | -4%
S=C(NCc1ccco1)Nc1ccc(Cl)c(Cl)c1 | 10µM* | -2% | 0% | -11%
Cc1cc(C)cc(NC(=O)c2cc(S(=O)(=O)N3CCCCC3)c[nH]2)c1 | -13% | ? | · | 40%
Cc1ccc2c(c1)-c1c(cnc3cc(-c4ccc(F)cc4)nn13)CO2 | 5% | -1% | 0% | 7%
CCC1(CC)Cc2ccccc2-c2nc(NCCCO)[nH]c(=O)c21 | -7% | · | 6% | 11%
O=C(CSc1nnc(-c2ccccc2)c(-c2ccccc2)n1)NC1CCCCC1 | 9% | 1% | · | 1%
Cc1nc(C)c(CCNS(=O)(=O)c2ccc(F)cc2)s1 | 17% | 1% | 24% | 0%
Cc1ccc(C)c(S(=O)(=O)c2nnn3c2nc(NC2CCCCC2)c2sccc23)c1 | ? | 35µM* | · | -7%
Cc1nc(-c2ccc(S(=O)(=O)N3CCN(C4c5ccccc5-c5ccccc54)CC3)s2)cs1 | ? | 28µM* | 0% | -8%
O=C(CSc1ncc2c(n1)-c1cc(Cl)ccc1N(Cc1ccccc1)S2(=O)=O)NCc1ccccc1 | -21% | 13% | · | 2%
